From PubChem BioAssay
For some assays here: Potency and affinity values are given separately. Active and inactive are the calls of the source.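 The calls were made as follows, unless noted: active = primary screen activator hit with a dose response curve and TRPC4 channel activation at any tested dose; inactive = no activation, no dose response, or not a primary hit.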

What was measured:
[1] = system: TRPC4 beta (transient receptor potential cation channel C4), mouse; assay: activators of mouse TRPC4 channel, confirmation, cell-based, Fluo4 calcium, HEK293 TRPC4beta/mu-opioid, duplicates, 10 µM (AID 2426;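 active = fluorescence ratio normalized to control raised more than 50% in primary screen plus both repeat runs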); details: Fluo4 calcium fluorescence, at 10 µM; hits give high values
[2] = system: transient receptor potential cation channel C4 beta (TRPC4), mouse; assay: activators of mouse TRPC4 channel, confirmation, cell-based, second round, Fluo4, HEK293 TRPC4beta/mu-opioid, 1 µM (AID 2461;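 active = primary screen active and over 50% activation in each of two duplicate runs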); details: Fluo4 calcium fluorescence, at 1 µM; hits give high values
[3] = system: TRPC4 (transient receptor potential cation channel C4 beta), mouse; assay: positive allosteric modulators of mouse TRPC4, confirmation, cell-based, second round, Fluo-4, HEK293 TRPC4beta/mu-opioid, 1 µM (AID 2554;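 active = primary screen hit whose fluorescence ratio, in both repeats, exceeds the weak agonist control mean by 3 SD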); details: DAMGO EC20, Fluo-4 calcium flux, at 1 µM; hits give high values
[4] = system: TRPC4 beta (transient receptor potential cation channel C4), mouse; assay: positive allosteric modulators of mouse TRPC4, confirmation, cell-based, Fluo-4, HEK293 TRPC4beta/mu-opioid (AID 2555;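 active = primary screen hit whose calcium fluorescence ratio, in both repeats, exceeds the weak agonist control mean by 3 SD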); details: DAMGO EC20, Fluo-4 calcium flux, at 10 µM; hits give high values
[5] = target: Short transient receptor potential channel 4 (Mus musculus) (UniProt Q9QUQ5); assay: inhibitors of mouse TRPC4 channel, confirmation, cell-based, Fluo4, HEK293 TRPC4beta/mu-opioid (AID 2636;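 active = calcium signal cut by more than 3 SD below the full-agonist control yet still positive, in both repeats and the earlier primary screen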); details: DAMGO, Fluo4 calcium flux, at 10 µM; hits give high values
Short transient receptor potential channel 4 (Mus musculus), sequence (Q9QUQ5 whole entry, looked up): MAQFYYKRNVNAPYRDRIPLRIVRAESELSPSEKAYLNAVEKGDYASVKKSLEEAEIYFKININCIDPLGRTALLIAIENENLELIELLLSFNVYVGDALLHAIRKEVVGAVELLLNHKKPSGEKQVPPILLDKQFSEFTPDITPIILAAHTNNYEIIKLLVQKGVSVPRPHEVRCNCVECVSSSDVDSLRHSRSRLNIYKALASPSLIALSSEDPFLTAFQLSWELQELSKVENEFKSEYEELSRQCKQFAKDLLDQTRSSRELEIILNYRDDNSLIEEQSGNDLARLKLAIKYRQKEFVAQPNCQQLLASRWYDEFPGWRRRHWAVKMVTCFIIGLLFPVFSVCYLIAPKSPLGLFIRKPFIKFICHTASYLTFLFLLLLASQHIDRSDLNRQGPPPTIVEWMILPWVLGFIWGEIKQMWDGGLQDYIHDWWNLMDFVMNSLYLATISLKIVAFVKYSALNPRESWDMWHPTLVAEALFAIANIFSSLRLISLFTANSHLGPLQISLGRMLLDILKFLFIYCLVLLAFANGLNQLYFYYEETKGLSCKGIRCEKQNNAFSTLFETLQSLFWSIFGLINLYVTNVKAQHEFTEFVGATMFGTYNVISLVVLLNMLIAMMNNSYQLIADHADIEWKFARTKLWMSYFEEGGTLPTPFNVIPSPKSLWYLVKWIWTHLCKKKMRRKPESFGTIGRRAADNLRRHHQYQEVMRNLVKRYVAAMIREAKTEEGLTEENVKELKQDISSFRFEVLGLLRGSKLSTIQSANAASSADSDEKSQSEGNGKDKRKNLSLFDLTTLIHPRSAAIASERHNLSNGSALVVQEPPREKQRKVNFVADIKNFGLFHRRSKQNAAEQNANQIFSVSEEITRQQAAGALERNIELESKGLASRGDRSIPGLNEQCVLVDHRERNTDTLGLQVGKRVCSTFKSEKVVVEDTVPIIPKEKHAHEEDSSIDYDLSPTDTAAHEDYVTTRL

[6] = target: Short transient receptor potential channel 4 (Mus musculus) (UniProt Q9QUQ5); assay: inhibitors of mouse TRPC4 channel, confirmation, cell-based, second round, Fluo4, HEK293 TRPC4beta/mu-opioid, 1 µM (AID 2637;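 active = calcium signal ratio cut to more than 3 SD under the fully stimulated control mean yet still positive, in both repeats and the primary screen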); details: Fluo4 calcium flux, DAMGO, at 1 µM; hits give high values
[7] = target: Short transient receptor potential channel 4 (Mus musculus) (UniProt Q9QUQ5); assay: mouse TRPC4 channel activators, dose response, cell-based, HEK293 TRPC4/mu-opioid, Fluo-4 calcium (AID 434937)
[8] = target: Short transient receptor potential channel 4 (Mus musculus) (UniProt Q9QUQ5); assay: TRPC4 positive allosteric modulators, dose response, cell-based, HEK293 TRPC4/mu-opioid, Fluo-4 calcium, EC20 DAMGO (AID 434941;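 active = earlier screen potentiator hit that boosts the TRPC4 ion channel at some dose, with a dose response; inactive = no potentiation, no dose response, or not a prior hit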;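 also: calcium entry triggered by an EC20 dose of DAMGO at the co-expressed mu-opioid receptor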)
[9] = target: Short transient receptor potential channel 4 (Mus musculus) (UniProt Q9QUQ5); assay: mouse TRPC4 channel inhibitors, dose response, cell-based, HEK293 TRPC4/mu-opioid, Fluo-4 calcium (AID 434942;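 active = primary screen inhibitor hit that blocks the TRPC4 channel at some tested dose, yielding a dose curve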)
[10] = target: Short transient receptor potential channel 6 (Mus musculus) (UniProt Q61143); assay: inhibition of mouse TRPC6 channel, confirmation, selectivity assay for TRPC4 inhibitor project, cell-based, HEK293, membrane potential dye, duplicate (AID 434948;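 active = active in primary screen and both duplicates, each dropping signal beyond three positive-control SD with fluorescence still positive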); details: HEK293 TRPC6, membrane potential dye fluorescence, at 10 µM, stimulated with maximal-effect acetylcholine; hits give high values
Short transient receptor potential channel 6 (Mus musculus), sequence (Q61143 whole entry, looked up): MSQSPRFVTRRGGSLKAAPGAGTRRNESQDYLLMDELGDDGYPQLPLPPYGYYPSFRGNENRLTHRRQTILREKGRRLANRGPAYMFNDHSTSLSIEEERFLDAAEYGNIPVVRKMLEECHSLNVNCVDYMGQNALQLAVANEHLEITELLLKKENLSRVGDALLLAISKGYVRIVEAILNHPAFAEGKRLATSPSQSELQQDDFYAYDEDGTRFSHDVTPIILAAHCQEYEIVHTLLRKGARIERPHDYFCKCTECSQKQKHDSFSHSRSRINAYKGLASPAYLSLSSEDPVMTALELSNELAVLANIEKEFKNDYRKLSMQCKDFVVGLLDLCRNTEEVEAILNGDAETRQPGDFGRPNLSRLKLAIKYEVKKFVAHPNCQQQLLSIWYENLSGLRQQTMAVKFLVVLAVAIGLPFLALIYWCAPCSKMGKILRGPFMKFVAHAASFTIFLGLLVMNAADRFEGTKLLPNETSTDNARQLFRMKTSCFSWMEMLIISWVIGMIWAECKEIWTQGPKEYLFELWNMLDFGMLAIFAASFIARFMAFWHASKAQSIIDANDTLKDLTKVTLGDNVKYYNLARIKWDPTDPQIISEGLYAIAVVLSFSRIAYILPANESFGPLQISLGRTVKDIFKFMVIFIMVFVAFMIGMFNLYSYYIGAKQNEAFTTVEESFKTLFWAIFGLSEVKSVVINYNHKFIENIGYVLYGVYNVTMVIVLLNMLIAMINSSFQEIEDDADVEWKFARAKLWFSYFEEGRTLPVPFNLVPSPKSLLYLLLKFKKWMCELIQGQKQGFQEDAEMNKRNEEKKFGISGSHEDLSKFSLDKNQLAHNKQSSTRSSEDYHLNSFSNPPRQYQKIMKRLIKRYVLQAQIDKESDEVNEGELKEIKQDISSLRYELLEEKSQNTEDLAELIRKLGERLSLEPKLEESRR

[11] = target: Short transient receptor potential channel 6 (Mus musculus) (UniProt Q61143); assay: activation of mouse TRPC6 channel, confirmation, selectivity assay for TRPC4 activator project, cell-based, HEK293, membrane potential dye, duplicate (AID 434950;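 active = membrane potential signal rise above negative control mean plus 3 SD in both duplicates, also active in the earlier TRPC4 screen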); details: HEK293 TRPC6, membrane potential fluorescence, at 10 µM; hits give high values
[12] = target: Short transient receptor potential channel 6 (Mus musculus) (UniProt Q61143); assay: TRPC6 potentiation by TRPC4 potentiator hits, confirmation, selectivity assay for TRPC4 potentiator project, HEK293 cells, membrane potential dye, duplicate (AID 434952;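 active = compound raising the membrane signal above positive-control mean plus 3 SD in both repeats, and a primary screen hit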); details: HEK293 TRPC6, membrane potential dye fluorescence, at 10 µM, maximal acetylcholine added after compound; hits give high values
[13] = target: Short transient receptor potential channel 4 (Mus musculus) (UniProt Q9QUQ5); assay: calcium flux activators in TRPC4/5HT1a cells, counter-screen for TRPC4 activator project, cell-based, second counter screen, HEK293 TRPC4/5HT1a, Fluo-4 (AID 434977;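 active = calcium signal rise above buffer-control mean plus 5 SD in both duplicates, and also a hit in the primary screen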); details: Fluo-4 calcium flux, at 10 µM; hits give high values
[14] = calcium flux inhibitors in TRPC4/5HT1a cells, confirmation, counter-screen for TRPC4 inhibitor project, cell-based, second counter screen, HEK293 TRPC4/5HT1a, Fluo-4 (AID 434978;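 active = primary screen active whose calcium signal fell more than 3 SD beyond the full-serotonin control mean in both duplicate plates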;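 also: serotonin given first at submaximal then at maximal dose after compound preincubation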); details: Fluo-4 calcium flux, at 10 µM, serotonin added to trigger calcium flux; hits give high values
[15] = system: TRPC4 (mouse), co-expressed with 5HT1a in HEK293; assay: calcium flux potentiators in TRPC4/5HT1a cells, confirmation, counter-screen for TRPC4 potentiator project, cell-based, second counter screen, HEK293 TRPC4/5HT1a, Fluo-4 (AID 434979;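 active = signal rise over 3 SD above mean of control wells given weak agonist, in both repeats and first screen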); details: Fluo-4 calcium flux, at 10 µM, serotonin added at its EC20 dose; hits give high values
[16] = calcium flux activation in mu-opioid HEK293 cells, confirmation, counter-screen for TRPC4 activator project, cell-based, HEK293 mu-opioid receptor line (AID 449723;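 active = hit in primary screen, with calcium signal over 5 SD above buffer well mean in both duplicates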;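 also: counter screen cells carry the mu-opioid receptor alone and lack TRPC4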); details: Fluo-4 calcium fluorescence, at 10 µM; hits give high values
[17] = calcium flux enhancement in mu-opioid HEK293 cells, confirmation, counter-screen for TRPC4 allosteric potentiator project, cell-based, HEK293 mu-opioid receptor line (AID 449724;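 active = calcium signal rise more than 3 SD above the low-dose agonist control mean, in both duplicate plates and the primary screen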); details: Fluo-4 calcium flux, at 10 µM, compound added before EC20 DAMGO stimulus; hits give high values

SMILES | outcome [1] | outcome [2] | outcome [3] | outcome [4] | outcome [5] | outcome [6] | outcome [7] | outcome [8] | outcome [9] | outcome [10] | outcome [11] | outcome [12] | outcome [13] | outcome [14] | outcome [15] | outcome [16] | outcome [17] | potentiation [15]
CCCSc1nc(C)cc(C)c1S(=O)(=O)c1ccccc1C | inactive | inactive | inactive | inactive | inactive | inactive | inactive | inactive | inactive | inactive | inactive | inactive | inactive | inactive | inactive | inactive | inactive | 
c1ccc2c3c([nH]c2c1)CCNC3 | inactive | inactive | inactive | inactive | inactive | inactive | inactive | inactive | inactive | inactive | inactive | inactive | inactive | inactive | inactive | inactive | inactive | 
O=C1CCSc2ccc(Cl)cc2N1Cc1ccc(Cl)cc1 | inactive | inactive | inactive | inactive | inactive | inactive | inactive | inactive | inactive | inactive | inactive | inactive | inactive | inactive | inactive | inactive | inactive | 
COc1ccc(-c2cc(C(=O)N3CC(C)CC(C)C3)c3ccccc3n2)cc1 (centres undefined) | inactive | inactive | inactive | inactive | inactive | inactive | inactive | inactive | inactive | inactive | inactive | inactive | inactive | inactive | inactive | inactive | inactive | 
Cc1cc(OCCN2CCCCC2)nc2ccccc12 | inactive | inactive | inactive | inactive | inactive | inactive | inactive | inactive | inactive | inactive | inactive | inactive | inactive | inactive |  | inactive | inactive | 13.7% (active)
CCOC(=O)CCSc1nc(C)cc(C(F)(F)F)c1C#N | inactive | inactive | inactive | inactive | inactive | inactive | inactive | inactive | inactive | inactive | inactive | inactive | inactive | inactive | inactive | inactive | inactive | 
O=C(C1CCCN(Cc2cccc(Cl)c2)C1)N1CCCCC1 (centres undefined) | inactive | inactive | inactive | inactive | inactive | inactive | inactive | inactive | inactive | inactive | inactive | inactive | inactive | inactive | inactive | inactive | inactive | 
